In the library only some 3.6% were active in any assay of this set; here they are far more common.
Giardia FBPA inh – qHTS Assay for Inhibitors of Fructose-1,6-bisphosphate Aldolase from Giardia Lamblia. AID 2451, 2010. 290,000 tested, 0.71% active. purified Giardia FBPA. Potency, µM (doses to about 59.6 µM), hits mostly inhibitors; also: nearly all actives have a fitted effect of over 55% in size
Target sequence (A8B2U2 whole entry, looked up): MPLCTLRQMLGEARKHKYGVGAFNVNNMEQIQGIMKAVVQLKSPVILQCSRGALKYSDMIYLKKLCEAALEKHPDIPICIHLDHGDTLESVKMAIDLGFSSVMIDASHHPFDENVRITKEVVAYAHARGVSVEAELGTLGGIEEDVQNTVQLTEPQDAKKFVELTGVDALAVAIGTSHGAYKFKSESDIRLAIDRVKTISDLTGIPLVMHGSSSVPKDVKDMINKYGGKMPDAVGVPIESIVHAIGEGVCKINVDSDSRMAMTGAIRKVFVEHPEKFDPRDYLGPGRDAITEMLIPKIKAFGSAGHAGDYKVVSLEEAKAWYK
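40 nM FBPA preincubated 10 min at RT with compound (up to 57.5 uM final), then substrate plus GAPDH/TPI/NAD/arsenate coupling and diaphorase/resazurin added. Fluorescence read after 20 min at RT, 525/598 nm.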
Sm TGR block – qHTS Assay for the Inhibitors of Schistosoma Mansoni Peroxiredoxins | Schistosoma mansoni thioredoxin glutathione reductase (TGR), Q962Y6 | purified TGR, DTNB reduction, TNB absorbance 405 nm | Potency, µM (titrated, usually from 114 µM), actives largely listed as inhibitors | 360,000 tested, 3% active | AID 485364, 2010; also: nearly all actives have a fitted effect of over 60% in size
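Kinetic colorimetric format: TGR-catalysed, NADPH-driven DTNB reduction monitored via TNB absorbance. Enzyme dispensed at 20 nM; compound exposure 15 min at room temperature before reaction start.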
AmpC inh detg – qHTS Inhibitors of AmpC Beta-Lactamase (assay with detergent); 370,000 tested, 0.041% active; AmpC hydrolysis of nitrocefin, absorbance 480 nm, 0.01% Triton; Potency, µM (top dose mostly 114 µM), usual class: inhibitors; also: nearly all actives have a fitted effect of over 25% in size
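AmpC (5.3 nM in the dispensed reagent) in 20 mM phosphate pH 7.0 with 0.01% (detergent screen) or 0.0001% Triton X-100 was preincubated with compounds for 15 min at room temperature. Nitrocefin was then added from an 800 uM solution, and hydrolysis was followed at 480 nm.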
AmpC no deterg – qHTS Inhibitors of AmpC Beta-Lactamase (assay without detergent); P00811; AmpC nitrocefin hydrolysis, absorbance 480 nm, 0.0001% Triton; Potency, µM (highest dose often 57.1 µM), hits mostly inhibitors; 330,000 tested, 0.52% active; also: nearly all actives have a fitted effect of over 20% in size
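20 mM phosphate pH 7.0 + 0.01% (detergent screen) or 0.0001% Triton X-100; 5.3 nM AmpC reagent; cpd preinc 15 min RT; nitrocefin (800 uM stock) to start; A480 q20 s × 4 min; Activity was normalised to no-enzyme and no-compound control wells.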
A number is an active result; 0 = inactive; ? = inconclusive; - = not tested or not shown; [ ] = remark or other dose. Calls follow the shape of the dose curve; as a rule, active = well fitted curve in the direction sought with a large enough effect; inconclusive = small, poorly fitted or top-dose-only effect, or another doubt; inactive = no such curve, though single readings can be large; an effect the other way counts as inactive or inconclusive.

SMILES	Giardia FBPA inh	Sm TGR block	AmpC inh detg	AmpC no deterg
C#CCOCCOCCOCCNc1nc(N2CCN(C(=O)C([C@@H](C)CC)n3cc(C(N)Cc4ccc(O)cc4)nn3)CC2)nc(N2CCN(C(=O)[C@H](CCC(=O)O)n3cc(C(N)Cc4ccc(O)cc4)nn3)CC2)n1 (stereo partly specified)	0	0	0	0
CCOC(=O)C(C)Oc1cccc2c(=O)n(CC(=O)Nc3cccc(OC)c3)ccc12 (stereo unspecified)	0	0	?	7.1µM
C#CCOCCOCCOCCNc1nc(N2CCN(C(=O)[C@H](Cc3ccc(O)cc3)n3cc([C@@H](N)CC(C)C)nn3)CC2)nc(N2CCN(C(=O)[C@H](Cc3ccc(O)cc3)n3cc([C@@H](N)CC(C)C)nn3)CC2)n1	0	18µM	0	0
Cc1c(N2C(=O)/C(=C\c3ccccc3O)SC2=S)c(=O)n(-c2ccccc2)n1C	?	0	0	0
CCN1C(=O)c2cccc3c(S(=O)(=O)NCc4cccnc4)ccc1c23	0	0	0	0
C#CCOCCOCCOCCNc1nc(N2CCN(C(=O)C([C@@H](C)CC)n3cc(C(N)Cc4ccc(O)cc4)nn3)CC2)nc(N2CCN(C(=O)[C@H](CCC(=O)O)n3cc(C(N)CO)nn3)CC2)n1 (stereo partly specified)	0	40µM	0	0
CC(C)Oc1cccc(C(=O)NC(=S)Nc2cccc(C(F)(F)F)c2)c1	0	0	0	0
COc1ccc(-c2cc3c(=O)n(CC(=O)Nc4cc(F)ccc4F)ccn3n2)cc1OC	-	0	0	-
COc1ccccc1NC(=O)CSc1nnc2c3ccccc3n(C(C)C)c2n1	-	0	0	-
O=c1c(C(c2ccc(F)cc2)c2c(O)nc3n(c2=O)CCCS3)c(O)nc2n1CCCS2	0	1.78µM	0	0
C#CCOCCOCCOCCNc1nc(N2CCN(C(=O)[C@H](CCC(=O)O)n3cc(C(N)[C@H](C)CC)nn3)CC2)nc(N2CCN(C(=O)[C@H](Cc3ccc(O)cc3)n3cc(C(N)[C@H](C)CC)nn3)CC2)n1 (stereo partly specified)	0	50µM	0	0
O=C(NC1CCC(O)CC1)c1cc(-c2ccco2)nc2ccccc12 (stereo unspecified)	0	11µM	0	0
Cc1cc(C2=CC(C)(c3cc(C)oc3C)Nc3nc(C(F)(F)F)nn32)c(C)o1 (stereo unspecified)	0	10µM	0	0
CCc1ccc(N/C(SC)=C(/C#N)C(N)=O)cc1	0	0	0	0
CCOc1ccc(NC(=O)CCNS(=O)(=O)c2ccc3c(c2)CCCC(=O)N3)cc1	-	0	0	-
Cc1nnc(N2CCN(C(=O)NC(C)C)CC2)c2nn(-c3ccccc3)c(C)c12	-	0	0	-
O=C(Nc1nnc(-c2ccc3c(c2)CCCC3)o1)c1ccc(Cl)cc1Cl	?	0	?	35.5µM
CC(C)OCCCNC(=S)Nc1ccc(S(N)(=O)=O)cc1	14.1µM	0	0	0
COCCNC(=O)CSc1nc(-c2cc(OC)c(OC)c(OC)c2)[nH]c1-c1ccc(Cl)cc1	-	0	0	-
Cc1ccccc1C(=O)NC(C)C(c1cccs1)N1CCOCC1 (stereo unspecified)	0	0	?	2.8µM
O=C(Nc1ccc(Cl)cc1)Nc1nnc(-c2ccncc2)s1	0	0	0	0
CCN1C(=O)c2cccc3c(S(=O)(=O)NCc4ccco4)ccc1c23	?	40µM	?	0
Cc1ccc(S(=O)(=O)c2nc(S(C)(=O)=O)sc2N2CCC3(CC2)OCCO3)cc1	0	0	0	0
CCc1cc(C(c2ccc(OC)c(OC)c2)N2CCOCC2)c(NC(=O)c2ccccc2)s1 (stereo unspecified)	0	2.5µM	0	0
O=C1c2ccccc2-c2onc3c(Oc4ccccc4)cc(O)c1c23	0	44.7µM	0	0
SMILES	Giardia FBPA inh	Sm TGR block	AmpC inh detg	AmpC no deterg
S=c1nccc(-c2ccc3c(c2)CCO3)[nH]1	0	35.5µM	0	0
COC(=O)C1=C(C)N(Cc2ccccc2)C(=O)N[C@H]1c1ccc(Br)cc1	0[12.9 µM]	0	0	0
C=CCSc1nc(O)c(C2OC(=O)c3c2ccc(OC)c3OC)c(=O)n1-c1ccccc1 (stereo unspecified)	0	3.98µM	0	0
CCc1ccc(OCCCCCn2ccnc2)cc1	?	0	?	0
Cc1ccc(N2C(=O)[C@@H]3[C@H](C2=O)C2c4ccccc4C=CN2[C@@H]3C(=O)c2ccco2)cc1 (stereo partly specified)	?	28.2µM	0	0
CN(C)/N=N/c1nc[nH]c1C(N)=O	0	-	-	-
COc1ccccc1-n1c(O)c(/C=N/NC(=S)Nc2ccccc2)c(=O)[nH]c1=S	?	11.2µM	0	0
CC(=O)Nc1ccc(SCc2ncc(-c3ccccc3)o2)cc1	0	0	0	0
O=C(C1CCCN(Cc2ccccc2F)C1)N1CCCC1 (stereo unspecified)	0	0	0	0
COc1ccc(OCCCC(=O)N(C)CC(=O)Nc2c(C)cccc2C)cc1	-	0	0	0
Cc1ccc(-n2c(CCC(=O)O)ccc2-c2cccs2)cc1Cl	-	7.94µM	0	-
CCCC(=O)NC(Oc1ccc(OC)cc1)C(Cl)(Cl)Cl (stereo unspecified)	0	-	0	0

Compound activity (PubChem)
